The panel holds about 79,000 compounds, 15% with a hit somewhere; the sample as a whole holds those more often. Active and inactive are the calls of the source. Rule as the data show it: active = growth inhibition above about 70%; inactive = the rest.
Test: NCI Yeast Anticancer Drug Screen. Data for the rad14 strain (AID 159);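 also: 0% = growth of vehicle-treated control cultures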
Settings: S. cerevisiae rad14 strain growth inhibition, stronger effect = higher value
Experimental: Growth inhibition of yeast strains with defined genetic alterations is measured as a screen for potential anti-cancer activity. Selected strains with alterations in DNA damage repair or cell cycle control were exposed to compounds and growth inhibition was measured relative to vehicle treated controls. The strain used in this assay is rad14

Measured: growth inhibition

COc1ccccc1N=NC(C(=O)c1ccccc1)C(=O)c1ccccc1
inactive: at 1.2 µM -33% | at 3.7 µM -29% | at 11.0 µM -14%
active: at 33.0 µM 98% | at 100.0 µM 97%

C[C@@H]1C[C@H]2[C@@H]3CCC4=CC(=O)C=C[C@]4(C)[C@@]3(Cl)[C@@H](Cl)C[C@]2(C)[C@@]1(O)C(=O)COP(=O)(O)O
inactive: at 1.2 µM -1% | at 3.7 µM 0% | at 11.0 µM -2% | at 33.0 µM -2% | at 100.0 µM 1%

Cc1ccc(CSC(N)=Nc2ccccc2)cc1C
inactive: at 1.2 µM -22% | at 3.7 µM -14% | at 11.0 µM -17% | at 33.0 µM 10% | at 100.0 µM 64%

NC(=S)N/N=C\c1nccc2ccccc12
inactive: at 1.2 µM -3% | at 3.7 µM 4% | at 11.0 µM 51%
active: at 33.0 µM 98% | at 100.0 µM 99%

O=C1c2ccccc2-c2n[nH]c3cccc1c23
inactive: at 1.2 µM -18% | at 3.7 µM -24% | at 11.0 µM -6% | at 33.0 µM 23% | at 100.0 µM 28%

Cc1ccc(N)c(S)c1
inactive: at 1.2 µM -43% | at 3.7 µM -36% | at 11.0 µM -22% | at 33.0 µM 55%
active: at 100.0 µM 96%

Cn1c2ccccc2c(=O)c2cc(NC(=O)CCCCC(=O)Nc3ccc4c(c3)c(=O)c3ccccc3n4C)ccc21
inactive: at 1.2 µM -1% | at 3.7 µM 3% | at 11.0 µM 3% | at 33.0 µM 17% | at 100.0 µM 58%

O=[N+]([O-])/C=C/c1ccc2ccccc2c1
inactive: at 1.2 µM 11%
active: at 3.7 µM 71% | at 11.0 µM 99% | at 33.0 µM 99% | at 100.0 µM 100%

— PubChem BioAssay (NCI)
